Records with an inconclusive call do not appear. The source made the active and inactive calls. Rule for the calls: active = hit-call score of the fitted dose curve at least 0.9, where 1 is the maximum; inconclusive = response in the unintended direction; inactive = score below 0.9.
Each compound was assayed against Androgen Receptor/SRC-1 Co-activator, AR (gene 367) (UniProt P10275) (assay: OT_AR_ARSRC1_0960: Odyssey Thera (OT) 16-hour HEK293T Protein-Complementation Assay for Androgen Receptor/SRC-1 Co-activator (AID 2283353);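 note: actives raise the signal above DMSO so potency reflects increased AR and SRC-1 complex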).
Outline: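 HEK293T cells stably expressing AR and SRC-1 fused to split Venus YFP fragments via (Gly4Ser)2 linkers were dosed for 16 h. Nuclear/cytoplasmic fluorescence ratio at 488 nm, ≥400 cells per image, fitted for gain of signal versus DMSO.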

Chain of Androgen Receptor/SRC-1 Co-activator, AR (gene 367) (P10275 whole entry, looked up, the tested form may be a part): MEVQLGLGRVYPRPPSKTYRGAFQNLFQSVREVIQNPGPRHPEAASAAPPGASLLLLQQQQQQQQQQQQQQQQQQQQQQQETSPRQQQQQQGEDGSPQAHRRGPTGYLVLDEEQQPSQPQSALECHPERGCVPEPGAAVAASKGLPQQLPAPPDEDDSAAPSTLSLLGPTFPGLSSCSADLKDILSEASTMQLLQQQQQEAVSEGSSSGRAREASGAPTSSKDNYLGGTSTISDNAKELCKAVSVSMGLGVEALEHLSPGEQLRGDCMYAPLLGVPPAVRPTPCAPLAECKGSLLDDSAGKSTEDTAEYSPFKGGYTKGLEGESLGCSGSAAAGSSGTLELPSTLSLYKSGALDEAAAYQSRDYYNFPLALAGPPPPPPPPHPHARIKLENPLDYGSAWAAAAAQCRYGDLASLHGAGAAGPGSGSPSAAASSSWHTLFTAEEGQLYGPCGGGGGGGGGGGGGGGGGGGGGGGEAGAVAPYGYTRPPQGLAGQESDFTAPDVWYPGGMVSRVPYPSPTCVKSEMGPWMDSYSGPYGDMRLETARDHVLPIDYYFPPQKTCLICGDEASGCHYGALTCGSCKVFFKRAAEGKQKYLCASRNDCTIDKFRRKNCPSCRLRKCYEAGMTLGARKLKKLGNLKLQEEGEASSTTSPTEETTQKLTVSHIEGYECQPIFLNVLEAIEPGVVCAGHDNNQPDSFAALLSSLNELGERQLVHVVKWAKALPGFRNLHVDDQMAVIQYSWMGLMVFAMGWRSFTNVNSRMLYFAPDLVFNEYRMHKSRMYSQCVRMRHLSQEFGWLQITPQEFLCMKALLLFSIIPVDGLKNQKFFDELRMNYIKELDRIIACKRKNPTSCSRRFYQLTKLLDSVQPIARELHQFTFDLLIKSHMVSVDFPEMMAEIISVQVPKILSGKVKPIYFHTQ

| Compound | outcome | AC50 |
| --- | --- | --- |
| CC(C)c1ccc2cc(C(C)C)ccc2c1 | inactive | – |
| CC(C)(C)c1ccc(-c2ccc(C(C)(C)C)cc2)cc1 | – | 77.8 µM (active) |
| CC(C)=CCC[C@H](C)CCO | inactive | – |
| CCCc1ccc(OC)cc1 | inactive | – |
| O=c1cc(-c2ccccc2)oc2ccccc12 | inactive | – |
| Oc1ccc(Cl)cc1Cc1cc(Cl)ccc1O | – | 29.6 µM (active) |

These compounds were tested against Androgen Receptor/SRC-1 Co-activator, AR (gene 367) (UniProt P10275) (assay: OT_AR_ARSRC1_0480: Odyssey Thera (OT) 8-hour HEK293T Protein-Complementation Assay for Androgen Receptor/SRC-1 Co-activator (AID 2283354);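 note: hits raise the complementation signal above DMSO so AC50 marks enhancers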).
Outline: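 HEK293T cells stably expressing AR and SRC-1 fused to split Venus YFP fragments via (Gly4Ser)2 linkers were read 8 h after compound dosing. Complementation was imaged at 488 and 635nm, and nuclear/cytoplasmic fluorescence ratio (488nm) was taken over ≥400 cells; gain-of-signal versus DMSO.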

| Compound | outcome | AC50 |
| --- | --- | --- |
| CC(C)c1ccc2cc(C(C)C)ccc2c1 | inactive | – |
| CC(C)(C)c1ccc(-c2ccc(C(C)(C)C)cc2)cc1 | inactive | – |
| CC(C)=CCC[C@H](C)CCO | inactive | – |
| CCCc1ccc(OC)cc1 | inactive | – |
| O=c1cc(-c2ccccc2)oc2ccccc12 | inactive | – |
| Oc1ccc(Cl)cc1Cc1cc(Cl)ccc1O | – | 55.5 µM (active) |

These compounds were tested against Estrogen receptor (Homo sapiens) + Estrogen receptor beta (Homo sapiens) (UniProt P03372+Q92731) (assay: OT_ER_ERaERb_1440: Odyssey Thera (OT) 24-hour HEK293T Protein-Complementation Assay for Estrogen Receptor-alpha/-beta Homodimer (AID 2283356);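 note: heteromer of ER alpha and ER beta binding domains; hits raise reporter fluorescence and both agonists and antagonists give an increase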).
Outline: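 24 h exposure; HEK293T PCA cells with ERα/ERβ LBD fragments; signal rise in nuclear or whole-cell fluorescence over vehicle.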

Chain of Estrogen receptor (Homo sapiens) + Estrogen receptor beta (Homo sapiens) (P03372 whole entry, looked up, the tested form may be a part): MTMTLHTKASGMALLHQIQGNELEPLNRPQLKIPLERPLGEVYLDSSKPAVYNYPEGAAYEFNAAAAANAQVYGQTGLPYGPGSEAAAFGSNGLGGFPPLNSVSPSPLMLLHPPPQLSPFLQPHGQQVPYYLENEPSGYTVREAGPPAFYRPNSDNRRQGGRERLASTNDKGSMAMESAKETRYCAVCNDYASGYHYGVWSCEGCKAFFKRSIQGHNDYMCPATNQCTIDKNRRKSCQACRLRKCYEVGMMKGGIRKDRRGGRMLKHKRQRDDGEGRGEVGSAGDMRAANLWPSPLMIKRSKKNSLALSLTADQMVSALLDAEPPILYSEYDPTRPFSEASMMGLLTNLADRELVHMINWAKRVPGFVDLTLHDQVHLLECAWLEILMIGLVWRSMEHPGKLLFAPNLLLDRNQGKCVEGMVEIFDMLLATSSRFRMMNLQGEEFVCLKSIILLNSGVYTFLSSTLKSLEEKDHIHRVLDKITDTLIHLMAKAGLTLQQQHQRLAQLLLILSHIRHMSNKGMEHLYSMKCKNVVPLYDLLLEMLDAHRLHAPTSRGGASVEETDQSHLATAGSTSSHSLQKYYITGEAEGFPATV
Chain of Estrogen receptor (Homo sapiens) + Estrogen receptor beta (Homo sapiens) (Q92731 whole entry, looked up, the tested form may be a part): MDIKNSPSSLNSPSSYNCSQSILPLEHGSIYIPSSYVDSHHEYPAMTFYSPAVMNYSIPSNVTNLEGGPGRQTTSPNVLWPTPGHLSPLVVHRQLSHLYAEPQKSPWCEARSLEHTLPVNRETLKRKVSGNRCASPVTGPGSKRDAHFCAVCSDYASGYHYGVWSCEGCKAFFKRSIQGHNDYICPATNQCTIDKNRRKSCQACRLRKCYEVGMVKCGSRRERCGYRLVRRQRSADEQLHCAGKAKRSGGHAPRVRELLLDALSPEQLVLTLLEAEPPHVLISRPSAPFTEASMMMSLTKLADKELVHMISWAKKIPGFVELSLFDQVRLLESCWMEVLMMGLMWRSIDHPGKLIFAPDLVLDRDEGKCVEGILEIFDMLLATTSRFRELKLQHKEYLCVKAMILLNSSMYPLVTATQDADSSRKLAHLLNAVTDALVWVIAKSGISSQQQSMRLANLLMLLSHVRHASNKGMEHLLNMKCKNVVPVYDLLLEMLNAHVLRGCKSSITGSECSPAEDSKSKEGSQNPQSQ

| Compound | outcome | AC50 |
| --- | --- | --- |
| Cn1c([N+](=O)[O-])cnc1COC(N)=O | inactive | – |
| O=C(c1ccccc1)C1CCC1 | inactive | – |
| COC(=O)c1c(C)cc(O)c(C)c1O | – | 61.8 µM (active) |
| c1c[nH]cn1 | inactive | – |
| CC(C)c1ccc2cc(C(C)C)ccc2c1 | inactive | – |
| CC/C=C\C/C=C\C/C=C\CCCCCCCC(=O)O | inactive | – |
| CC(C)(C)c1ccc(-c2ccc(C(C)(C)C)cc2)cc1 | inactive | – |
| CC(C)=CCC[C@H](C)CCO | inactive | – |
| CCCc1ccc(OC)cc1 | inactive | – |
| CC(=O)[C@H]1[C@H](C#N)C[C@H]2[C@@H]3CC=C4C[C@@H](O)CC[C@]4(C)[C@H]3CC[C@@]21C | inactive | – |
| O=c1cc(-c2ccccc2)oc2ccccc12 | – | 57.3 µM (active) |
| Cc1cc(C)c(C(=O)O)c(C)c1 | inactive | – |
| CN(C)c1ccc(C(=N)c2ccc(N(C)C)cc2)cc1 | – | 18.4 µM (active) |
| CCOC(=O)Cc1cccc2ccccc12 | inactive | – |
| CC1=CC[C@H]2C[C@@H]1C2(C)C | inactive | – |
| O=S(=O)(O)c1ccccc1C=Cc1ccc(-c2ccc(C=Cc3ccccc3S(=O)(=O)O)cc2)cc1 | inactive | – |
| CCCCCCCCCCCCCOP(=O)(O)O | inactive | – |
| CCCCCCCOC(=O)CCC | inactive | – |

| Compound | outcome | AC50 |
| --- | --- | --- |
| CCCCC/C=C\C/C=C\CCCCCCCC(=O)OC | inactive | – |
| CNC(=S)NN | inactive | – |
| CC1=NN(c2cc(S(=O)(=O)O)ccc2Cl)C(=O)C1N=Nc1ccccc1 (configuration not stated) | inactive | – |
| OC1CCCC1 | inactive | – |
| CC(C)(C)c1ccc(N)cc1 | inactive | – |
| C=C1C2CCC(C2)C1(C)C (configuration not stated) | inactive | – |
| CO[Si](OC)(OC)c1ccccc1 | inactive | – |
| CC(C)(C)c1ccc(OC(=O)c2ccccc2O)cc1 | – | 55.2 µM (active) |
| O=C(C=Cc1ccccc1)OCc1ccccc1 | inactive | – |
| O=C1CCCC1 | inactive | – |
| Cc1ccc(C(C)c2ccc(C)c(C)c2)cc1C | – | 83.6 µM (active) |
| CC=C1CC2C=CC1C2 (configuration not stated) | inactive | – |
| O=C(O)CCCC[C@@H]1SC[C@@H]2NC(=O)N[C@@H]21 | inactive | – |
| Oc1ccc(Cl)cc1Cc1cc(Cl)ccc1O | – | 11.9 µM (active) |
| Cc1ccc(N/N=c2\c(=O)cc/c(=N/Nc3ccc(S(=O)(=O)O)cc3)c2=O)c(C)c1 | inactive | – |
| O=S1(=O)OC(c2ccc(O)cc2)(c2ccc(O)cc2)c2ccccc21 | inactive | – |
| C=CC(=O)NC(C)(C)CS(=O)(=O)O | inactive | – |

— PubChem BioAssay (EPA / NIEHS)
